Shown are actives, neighbours in structure and some others; about 5.3% of the full set was active somewhere.
12-hLO inh: qHTS Assay for Inhibitors of 12-hLO (12-human lipoxygenase). purified 12-hLO, xylenol orange hydroperoxide absorbance. 0.12% of 150,000 active. Polyunsaturated fatty acid lipoxygenase ALOX12 (Homo sapiens), P18054. Potency, µM (doses to about 57.1 µM), for inactives: at the highest dose activity change, negative = inhibition, most hits filed as inhibitors. AID 1452, 2008; note: potency is the fitted concentration of half-maximal effect; nearly all actives have a fitted effect of over 55% in size
Target sequence (P18054 whole entry, looked up): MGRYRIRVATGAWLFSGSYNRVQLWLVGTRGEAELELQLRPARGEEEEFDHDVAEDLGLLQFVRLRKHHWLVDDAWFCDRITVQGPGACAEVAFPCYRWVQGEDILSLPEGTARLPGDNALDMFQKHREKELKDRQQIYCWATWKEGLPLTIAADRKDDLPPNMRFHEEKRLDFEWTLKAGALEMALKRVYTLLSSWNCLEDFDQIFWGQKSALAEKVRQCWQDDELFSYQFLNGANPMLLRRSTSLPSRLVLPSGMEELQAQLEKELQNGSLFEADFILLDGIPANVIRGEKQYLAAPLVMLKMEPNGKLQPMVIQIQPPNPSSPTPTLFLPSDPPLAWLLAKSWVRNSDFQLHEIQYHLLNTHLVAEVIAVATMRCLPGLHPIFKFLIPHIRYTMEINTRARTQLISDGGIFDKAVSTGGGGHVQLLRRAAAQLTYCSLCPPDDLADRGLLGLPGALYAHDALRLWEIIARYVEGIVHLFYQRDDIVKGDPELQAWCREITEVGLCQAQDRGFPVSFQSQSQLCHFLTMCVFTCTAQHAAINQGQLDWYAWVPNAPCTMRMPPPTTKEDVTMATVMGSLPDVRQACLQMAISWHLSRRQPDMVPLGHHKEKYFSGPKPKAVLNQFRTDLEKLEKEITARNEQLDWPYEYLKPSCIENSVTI
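150 nM 12hLO, 25 mM Hepes pH 7.0 + 0.01% Triton X-100; cpd preinc 15 min RT; 40 uM arachidonic acid, 30 min RT; Fe-XO 30 min; A573/A405 ratio as read-out.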
IMPase inh: qHTS Assay for Identifying the Cell-Membrane Permeable IMPase Inhibitors | 120,000 tested, under 10 active | CHO-M1 cells, IP1 accumulation, HTRF TR-FRET ratio | inhibition (IP1 accumulation), % at 46.1 µM | Inositol monophosphatase 1 (Rattus norvegicus), P97697; active = well fitted curve in the direction sought with a large enough effect in the signal ratio, not every such curve was filed as active; inconclusive = small, poorly fitted or top-dose-only effect, or a change in a side signal; inactive = no such curve, though single readings can be large or run the other way; the % refers to the signal ratio;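 note: cells stimulated with carbachol in lithium chloride buffer; plate controls were DMSO basal wells for no effect and reference inhibitor wells for full effect; higher means more IMPase inhibition seen as more IP1 and lower FRET ratio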
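Cellular IMPase inhibition is scored as a rise in cytosolic IP1, detected by competitive TR-FRET between d2-labelled IP1 and a europium anti-IP1 antibody. M1-expressing CHO cells were stimulated with carbachol for 30 min at 37C, with lithium (50 mM LiCl) present in the buffer.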
IMPase Li inh: qHTS Assay for Identifying the Cell-Membrane Permeable IMPase Inhibitors: Potentiation with Lithium | CHO-M1 cells, IP1 TR-FRET (IP-One), carbachol + lithium | Potency, µM (doses to about 59.4 µM), without a hit: at the top dose activity, negative = IMPase inhibition, usual class: inhibitors | 0.35% of 210,000 active | AID 1457, 2008;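 note: IP1 builds up when IMPase is blocked and the TR-FRET signal falls; potency is the fitted concentration of half-maximal effect; plate controls were basal vehicle for no effect and high inhibitor control for full effect; nearly all actives have a fitted effect of over 50% in size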
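Lithium-sensitised IP1 accumulation assay; M1-expressing CHO cells treated 30 min at 37C with compound. Competitive antibody detection by time-resolved FRET followed a 10 min room-temperature lysis step.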
PNC assembly inh: High Content Assay for Compounds that inhibit the Assembly of the Perinucleolar Compartment; PC3M PTB-GFP, PNC prevalence imaging, 16 h; active compounds read low; activity change (PNC), negative = inhibition, % at 10 µM; 3.1% of 140,000 active;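 active = readout at or below -70, meaning at least 70% loss of cells showing the perinucleolar compartment, a nuclear body marking cancer cells; inconclusive = readout between -30 and a set limit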;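 note: plate controls were DMSO wells for no effect and camptothecin positive control wells for full effect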
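Compounds are pinned in duplicate onto adhered PC3M cells stably expressing GFP-tagged PTB and incubated 16 h at 37 C. Cells are then fixed, nuclei stained with Hoechst, and PNC-positive cells counted.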
15-hLO-2 inh: qHTS Assay for Inhibitors of 15-hLO-2 (15-human lipoxygenase 2) | Polyunsaturated fatty acid lipoxygenase ALOX15B (Homo sapiens), O15296 | Potency, µM (top dose mostly 57.1 µM), for the others: at the top dose activity change, negative = inhibition, most hits filed as inhibitors | AID 881, 2007 | purified 15hLO-2, xylenol orange hydroperoxide absorbance | 0.56% of 110,000 active; note: potency is the fitted concentration of half-maximal effect; nearly all actives have a fitted effect of over 60% in size
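Enzyme 50 nM, AA 45 uM, 25 mM Hepes pH 7.5 + 0.01% Triton X-100; cpd preinc 15 min RT, rxn 90 min RT; stop/detect with 200 uM XO + 300 uM Fe(II) in 50 mM H2SO4, 30 min; A573/A405.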
HPGD inh: qHTS Assay for Inhibitors of HPGD (15-Hydroxyprostaglandin Dehydrogenase); purified HPGD, NADH fluorescence kinetic, PGE2 substrate; Potency, µM, without a hit: at the top dose activity change, negative = inhibition, hits mostly inhibitors; 4.3% of 150,000 active; AID 894, 2007; active = well fitted inhibition curve with a large enough effect, not every such curve was filed as active; inconclusive = small, poorly fitted or top-dose-only effect, or another doubt; inactive = no such curve, though single readings can be large or run the other way; note: potency is the fitted concentration of half-maximal effect
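20 nM HPGD preincubated 15 min at room temperature with compound in 50 mM Tris-HCl pH 8, 0.01% Tween 20. Started with 1 mM NAD+ and 30 uM prostaglandin E2; NADH fluorescence (360/450 nm) read 5 times over 30-s intervals, last minus first.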
* = called active by the depositor; [ ] = remark or other dose. Unless noted, calls come from the whole dose curve; as a rule, active = well fitted curve in the direction sought with a large enough effect; inconclusive = small, poorly fitted or top-dose-only effect, or another doubt; inactive = no such curve, though single readings can be large; an effect the other way counts as inactive or inconclusive. Unless noted, % is set by controls: 0 for no effect and ±100 for the full control effect.

How did CCCCC(=O)NC(=S)Nc1nnn(CCC)n1 do in these assays?
IMPase Li inh: -12%

Results for COc1ccc(/C=N/NC(=O)c2ccc(CSc3nc(C)cc(C)n3)cc2)cc1O ?
12-hLO inh: 2%; IMPase inh: 8; IMPase Li inh: 16%; PNC assembly inh: inconclusive; HPGD inh: inconclusive

Results for O=C(c1ccco1)N1CCN(c2ncnc3c2nnn3Cc2ccccc2Cl)CC1 ?
12-hLO inh: 7%; IMPase inh: 2; IMPase Li inh: 14%; PNC assembly inh: 347; HPGD inh: 35µM*

What do the screens show for `CC(/C=C/c1ccccc1)=N/NC(=O)c1cccc(Br)c1`?
IMPase Li inh: 4%

What do the screens show for `COc1ccc(C2=C(Nc3ccc(C)cc3)c3ccccc3C2=O)cc1`?
12-hLO inh: -2%; IMPase Li inh: 8%; PNC assembly inh: 12; HPGD inh: -6%

How did CC(C)NC(=O)c1cc2c(s1)CCCC2 do in these assays?
12-hLO inh: 6%; IMPase inh: 6; IMPase Li inh: -5%; PNC assembly inh: -14; HPGD inh: 22µM*

What do the screens show for `CCC(Sc1nc2ccc(N)cc2s1)C(=O)Nc1nccs1` (stereo not drawn)?
12-hLO inh: -5%; IMPase inh: 7; IMPase Li inh: 56%[38.3 µM]; PNC assembly inh: -22; 15-hLO-2 inh: 2%; HPGD inh: 25µM*

What do the screens show for `CCCCNS(=O)(=O)c1ccc2nc(-c3cccnc3)cc(C(=O)NCCCOCC)c2c1`?
IMPase Li inh: 11µM*

What do the screens show for `CC12C(=O)N(Cc3ccco3)C(=O)C1C1c3ccccc3C2c2ccccc21` (stereo not drawn)?
12-hLO inh: -17%; IMPase inh: 2; IMPase Li inh: 44%[38.3 µM]; PNC assembly inh: -6; 15-hLO-2 inh: 2%; HPGD inh: -21%

How did COCCNc1nc(C)c(C(C)=O)s1 do in these assays?
IMPase Li inh: 0%

Results for COc1ccc(C(=O)NC2CC(C)(C)Cc3occc32)cc1 (stereo not drawn) ?
12-hLO inh: -3%; IMPase inh: -2; IMPase Li inh: 3%; PNC assembly inh: inconclusive; HPGD inh: -12%

How did N#Cc1cccc(NC(=O)CSc2ccccc2)c1 do in these assays?
12-hLO inh: -12%; IMPase inh: 3; IMPase Li inh: 6%[38.3 µM]; PNC assembly inh: -15; 15-hLO-2 inh: -2%; HPGD inh: -5%

Results for Cc1cccc(-c2noc(-c3cc4ccccc4oc3=O)n2)c1 ?
12-hLO inh: 0%; IMPase inh: -5; IMPase Li inh: -4%[38.3 µM]; PNC assembly inh: -106*; 15-hLO-2 inh: -10%; HPGD inh: inconclusive

Results for COc1cc(SC)ccc1C(=O)NCc1ccc(C)cc1 ?
12-hLO inh: -13%; IMPase inh: -3; IMPase Li inh: 4%[38.3 µM]; PNC assembly inh: 89; 15-hLO-2 inh: 5%; HPGD inh: 20µM*

How did CCCCOc1ccc(-c2c(C#N)c(N)nc(SCC(N)=O)c2C#N)cc1 do in these assays?
12-hLO inh: -1%; IMPase inh: 1; IMPase Li inh: -1%; PNC assembly inh: -25; 15-hLO-2 inh: -26%; HPGD inh: 28µM*

Results for Cn1cccc1C(=O)C(=O)Nc1cc(Cl)cc(Cl)c1 ?
12-hLO inh: 5%; IMPase inh: 13; IMPase Li inh: 14µM*; PNC assembly inh: inconclusive; 15-hLO-2 inh: -7%; HPGD inh: inconclusive

Results for Cc1ccc(-c2cc(C(F)F)n3ncc(C(=O)N4CCN5CCCC5C4)c3n2)cc1 (stereo not drawn) ?
12-hLO inh: -5%; IMPase inh: 21; IMPase Li inh: 25%[38.3 µM]; PNC assembly inh: -4; 15-hLO-2 inh: 4%; HPGD inh: inconclusive

Source: PubChem
